# Results: PubChem BioAssay AID1851 (National Center for Advancing Translational Sciences (NCATS), 2009)
# Among all 16,000 compounds or so, about 5,100 (32%) were called active. Not shown: some 25% with an inconclusive outcome. Some of the results follow. Values without a mark were called inactive. Calls follow the shape of the dose curve; as a rule, active = well fitted curve in the direction sought with a large enough effect; inconclusive = small, poorly fitted or top-dose-only effect, or effect the other way; inactive = no such curve, though single readings can be large or run the other way.
# Biological target: Cytochrome P450 3A4 (Homo sapiens) (UniProt P08684)
# Sequence (P08684 whole entry, looked up): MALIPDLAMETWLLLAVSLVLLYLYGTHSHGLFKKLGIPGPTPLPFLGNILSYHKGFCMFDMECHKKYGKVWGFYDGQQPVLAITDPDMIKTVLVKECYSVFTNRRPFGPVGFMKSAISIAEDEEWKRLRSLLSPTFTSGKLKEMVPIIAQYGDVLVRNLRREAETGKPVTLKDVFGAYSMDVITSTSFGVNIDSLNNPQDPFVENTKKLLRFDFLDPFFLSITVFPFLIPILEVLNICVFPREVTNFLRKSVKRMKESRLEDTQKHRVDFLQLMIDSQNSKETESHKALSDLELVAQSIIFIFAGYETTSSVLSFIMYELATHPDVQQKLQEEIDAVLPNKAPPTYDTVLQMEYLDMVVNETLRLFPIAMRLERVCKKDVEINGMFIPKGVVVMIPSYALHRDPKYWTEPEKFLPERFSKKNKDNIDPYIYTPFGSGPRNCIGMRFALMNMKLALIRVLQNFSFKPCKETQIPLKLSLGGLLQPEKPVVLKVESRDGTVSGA
# Assay: Cytochrome panel assay with activity outcomes
# Conditions: recombinant CYP, pro-luciferin dealkylation, luminescence, p450-cyp3a4; series mostly up to 57.1 µM; activity, negative = inhibition: at the top concentration
# % is scaled to controls: 0 for no effect and ±100 for the full control effect.
SMILES,AC50,"activity, negative = inhibition"
COCC1C2CC[C@H]3C(OCc4ccc(F)cc4C(F)(F)F)OC[C@]4(C)[C@H]3C2=C(CN4C(=O)OC(C)(C)C)[C@H](C)C1COC (some centres undefined),15.8 µM (active),–
O=C1CC[C@H](NC(=O)c2ccccc2)C(=O)N1,–,-12.3% [at 11.4 µM]
O=C(CSCc1cccc(Cl)c1)NCc1ccc2c(c1)OCO2,1.12 µM (active),–
COC(=O)[C@@]1(Cc2ccccc2)[C@H]2c3cc(C(=O)N4CCCC4)[nH]c3C[C@H]2CN1C(=O)c1ccccc1,2.51 µM (active),–
COc1ccc(OC)c(NC(=O)CSCc2cnn(-c3ccccc3)c2-n2cccc2)c1,10 µM (active),–
COc1ncc2nc(-c3ccccc3)c(=O)n(C)c2n1,–,-25.8%
Clc1ccc(-n2nnnc2CN2CCOCC2)cc1,–,-2.71%
CC(C)C(NC(=O)C1CCCCC1)C(=O)NC1CCN(Cc2ccccc2)CC1 (centres undefined),–,-4.32%
Cc1ccc(C(=O)C(OC(=O)CCC(=O)Nc2cccc(C)c2)c2ccccc2)cc1 (centres undefined),25.1 µM (active),–
CCC(c1nnnn1CC1CCCO1)N(CCN1CCOCC1)Cc1cc2cc(C)ccc2[nH]c1=O (centres undefined),15.8 µM (active),–
CCn1c(SCc2cccc(C)c2)nnc1-c1ccc(C)cc1,8.91 µM (active),–
CCCN(CCC)CCNC(=O)C1CCCN(S(=O)(=O)c2ccc3c(c2)oc(=O)n3C)C1 (centres undefined),–,-19.5%
COc1ccccc1OCCN1C(=O)S/C(=C\c2ccco2)C1=O,14.1 µM (active),–
CSC(=NC#N)N1CCN(c2ccc(Cl)cc2)CC1,–,22.3%
CC(=O)N1CCN(C(=O)CC2OC(=O)c3ccccc32)CC1 (centres undefined),12.6 µM (active),–
CN(C)/C=N/c1ncc(C(=O)c2ccc3ccccc3c2)s1,–,-17%
COc1ccc2c(c1)N(CC[C@H]1CCCCN1C)c1ccccc1S2,–,-24.2% [at 11.4 µM]
Cc1nn(-c2ccccc2)c(-c2ccccc2)c1C(=O)O,–,-1.38%
COc1cccc(-c2csc(N3CCN(CC(=O)NNC(=O)c4ccc(Cl)cc4)CC3)n2)c1,11.2 µM (active),–
CCN(c1nc(N)c(C(=O)N=C(N)N)nc1Cl)C(C)C,–,-18.6%

SMILES,AC50,"activity, negative = inhibition"
O=C(O)CCC(=O)N1CCc2cc(S(=O)(=O)NCc3cccs3)ccc21,–,-13.1%
CCCCCC(=O)Nc1cc2[nH]c(=O)cc(COC)c2cc1C,–,-15.2%
Oc1ccc(Cn2c(-c3ccc(O)cc3)nc3ccccc32)cc1,–,-21.1% [at 11.4 µM]
COc1cccc(-c2cc(NCc3ccccc3OC)ncn2)c1,15.8 µM (active),–
CO/N=C\[C@@H](NS(=O)(=O)c1ccc(C)cc1)[C@H](C)/C=C\CC(=O)OC,–,-67.3% [at 11.4 µM]
c1cncc(CNc2nc(-c3ccc4c(c3)OCO4)nc3ccccc23)c1,0.316 µM (active),–
Cc1cc(C(=O)O)c(=O)[nH]c1C,–,-1.64%
Cc1ncc([N+](=O)[O-])n1CCOC(=O)NC(NCc1ccccc1)C(Cl)(Cl)Cl (centres undefined),15.8 µM (active),–
Cc1c(C(=O)O)nc(/C=C\C(=O)O)[nH]c1=O,–,-3.36% [at 11.4 µM]
COc1ccccc1CN1CC[C@@]2(CCCN(C(=O)c3ccco3)C2)C1,20 µM (active),–
NCC(=O)Nc1ccc(Cl)cc1C(=O)c1ccc[nH]1,–,-21.6% [at 11.4 µM]
C=CCN=C1CC(C)(C)CC(=O)/C1=C(/O)CCC(=O)OC,–,-3.27%
Cc1ccc(-c2nn(-c3ccccc3)cc2/C=N/NS(=O)(=O)c2ccccc2)cc1,–,-20.9% [at 2.29 µM]
CCC(=O)Nc1cccc(NC(=O)c2cccc([N+](=O)[O-])c2)c1,22.4 µM (active),–
COc1ccc(/C=N/NC(=O)c2ccn[nH]2)cc1COc1ccc(Cl)cc1,–,-16.8% [at 2.29 µM]
O=c1c(Oc2ccccc2Br)c(C(F)(F)F)oc2c(CN3CCCC3)c(O)ccc12,–,-24.1%
Cn1c(N)c(C(=O)CSc2ccc3c(c2)OCCO3)c(=O)n(C)c1=O,5.62 µM (active),–
N=C(c1ccc2ccccc2c1)c1ccccc1Cc1ccccc1,–,-11.9% [at 11.4 µM]
Cc1ccccc1C(C(=O)NC1CCCC1)N(C(=O)Cc1cccs1)c1ccc2c(c1)OCCO2 (centres undefined),1 µM (active),–
CCc1cc2c(=O)n(-c3ccccc3)c(=S)[nH]c2s1,–,-18.8%

SMILES,AC50,"activity, negative = inhibition"
O=C(N/N=C/c1ccc(O)cc1)c1ccc(COc2cc(Cl)ccc2Cl)o1,–,-27.3% [at 2.29 µM]
CCOc1ccc(-n2c(SCC(=O)Nc3ccc4c(c3)OCCO4)nc3c(c2=O)SCC3)cc1,–,-11.1%
Oc1cc(O)c2c(c1)O[C@H](c1ccc(O)c(O)c1)[C@@H](O)[C@@H]2c1c(O)cc(O)c2c1O[C@@H](c1ccc(O)c(O)c1)[C@H](O)C2,–,-13.1% [at 11.4 µM]
O=S(=O)(c1ccccc1)c1cnc(-c2cccnc2)nc1-c1ccc(Cl)cc1Cl,2.82 µM (active),–
O=C(COc1ccc2ccccc2c1Br)NNC(=O)Nc1ccccc1,14.1 µM (active),–
CSCC[C@@H]1NC(=O)C/C=C\[C@@H](C)COC(=O)[C@H](C)COC1=O,–,-24% [at 11.4 µM]
O=C(c1ccco1)N1CCN(C(=O)c2nn3cccnc3c2Cl)CC1,–,21.1%
COc1ccc(C2C(=O)N(C3CCCCCC3)CC(=O)N2Cc2ccccc2)cc1OC (centres undefined),4.47 µM (active),–
CCCCc1cc(=O)oc2cc(OCC(=O)N(CC)CC)ccc12,–,-26.8%
Cc1cc(C)cc(C(=O)N(NC(=O)Nc2ccc(Cl)cc2)C(C)(C)C)c1,15.8 µM (active),–
CC12CCC(C(=O)Nc3ncc([N+](=O)[O-])s3)(OC1=O)C2(C)C (centres undefined),15.8 µM (active),–
N#Cc1cccc(-c2nc(Nc3ccccc3)c3ccccc3n2)c1,–,-48.6%
c1ccc(-c2noc(-c3ccc4ccccc4c3)n2)cc1,–,-12.6%
CC/C=C\CC[C@H](O)C1=CCCCC1=O,–,-12.1% [at 11.4 µM]
COc1ccc(/C=N/NC(=O)c2ccccc2)cc1CN1CCN(c2ccc(F)cc2)CC1,–,-19.8%
CCCCN(CC)C(=O)Cc1ccccc1OC,15.8 µM (active),–
Cc1cnc(CNc2nc(-c3cccnc3)nc3ccccc23)cn1,3.98 µM (active),–
C=C1C(=O)C=C2CN(C(=O)c3ccccc3)[C@@](Cc3ccc(OC)cc3)(C(=O)OC)[C@@H]12,1.58 µM (active),–
Cc1cc2nnc(SCC(=O)N3CCN(c4ccccc4)CC3)n2c(N)n1,14.1 µM (active),–
